# Source: the supplement of paper PMC11482750
# ± gives the standard deviation of the averaged measurements.
# Compound: CCC1CCC(=O)O1 [γ-hexalactone]
# Assay: control-subtracted net OSN firing rate; higher = stronger neuronal activation
# Settings: odorant dilution (vol/vol): 1/100
# Protocol: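 Single sensillum recordings from olfactory sensory neurons. The neurons sit in the maxillary palp or antennal sensilla of D. melanogaster (wild type, mutants, or at1 empty-neuron lines expressing Or42a homologs or the A181D S307P mutant) and of four Scaptomyza species. Each odorant was given as a 1 s pulse from 20 µl loaded on filter paper at 1:100 vol/vol, diluted in mineral oil (γ-hexalactone in DMSO). Spikes were counted in a 0.5 s window starting 0.2 s after onset, background was subtracted, the count was doubled, and the mean solvent-control response was subtracted.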
row,Target,control-subtracted net OSN firing rate [spikes/s]
1,Canton-S ai2b,10 ± 6.9
2,Or67dGal4; UAS-SflaOr42a3 at1,48.8 ± 19
3,Canton-S ab5a,6.2 ± 8.2
4,Canton-S at4c,-6 ± 5.2
5,Canton-S pb3b,-2 ± 8.5
6,"Or67dGal4, UAS-Sfla Or42a3 at1",38.3 ± 15
7,Canton-S ab7a,-7.5 ± 11
8,Canton-S ab1d,1.5 ± 5.5
9,Canton-S ab9a,2.67 ± 7.6
10,Canton-S ab8a,3.2 ± 11
11,"Or67dGal4, UAS-Sfla Or42a3/+ at1",34 ± 6.2
12,Canton-S ai3c,0.5 ± 4.4
13,Canton-S ab3a,1.82 ± 8.3
14,"Or67dGal4, UAS-Sfla Or42a2 at1",-3.14 ± 2.5
15,Canton-S at4b,-2 ± 13
16,Canton-S ab5b,1.6 ± 5.2
17,Canton-S ab2a,-6.29 ± 11
18,Canton-S at4a,-3 ± 3.5
19,"Or67dGal4, UAS-Spal Or42a at1",95.8 ± 46
20,"Or67dGal4, UAS-Dmel Or42a at1",79 ± 40

row,Target,control-subtracted net OSN firing rate [spikes/s]
1,Canton-S at1,-2 ± 5.5
2,Canton-S ab6b,4.22 ± 12
3,Canton-S ab9b,-2.67 ± 12
4,Canton-S ab8b,10 ± 5.8
5,Canton-S ab4a,2 ± 2
6,Canton-S ab6a,3.33 ± 7
7,Or67dGal4; UAS-A181D S301P at1,42.6 ± 20
8,Canton-S ab10b,-0.2 ± 5.2
9,Canton-S ab4b,-4 ± 5.3
10,Canton-S ai2a,-2 ± 5.3
11,Canton-S pb2b,-2.5 ± 3.8
12,Canton-S ab3b,-0.909 ± 7.1
13,Canton-S ab1a,0.25 ± 12
14,Canton-S ab1c,1.5 ± 4.2
15,Canton-S ab2b,6.86 ± 9.2
16,Canton-S ab1b,2.5 ± 8.5
17,Canton-S ai3a,-1.5 ± 3.4
18,"Or67dGal4, UAS-Sfla Or42a4/+ at1",3.43 ± 6.4
19,Or67dGal4; UAS-SflaOr42a4 at1,50.9 ± 14
20,"Or67dGal4, UAS-Sfla A181D S307P/+ at1",16.8 ± 14
